# Assay results published in PubChem BioAssay (NCI).
# Compounds without any hit were thinned out: in the full panel of roughly 79,000, 15% have a hit. Values without a mark were called inactive. Activity calls are given as the source filed them. No stated cut-off is given here; in the data, active means growth inhibition above about 70%; inactive means the rest. Where a SMILES comes first, the peptide text is derived from it.
# Assays:
# [1] = NCI Yeast Anticancer Drug Screen. Data for the rad50 strain (AID 155);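 further: 0% = growth of vehicle-only cultures of the same strain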; conditions: S. cerevisiae rad50 strain growth inhibition; at 50.0 µM; hits give high values
# Method in brief: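 Vehicle-treated cultures provide the reference for the growth inhibition reported for compound-exposed, repair-deficient yeast.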
# [2] = NCI Yeast Anticancer Drug Screen. Data for the mec2-1 strain (AID 157); conditions: S. cerevisiae mec2-1 strain, at 50.0 µM, hits give high values
# Method in brief: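 Cells of the genetically defined mec2-1 yeast strain are incubated with test compound. Inhibition of growth is calculated against vehicle-treated controls.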
# [3] = NCI Yeast Anticancer Drug Screen. Data for the sgs1 mgt1 strain (AID 161);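 further: 0% = growth of cultures given vehicle only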; conditions: S. cerevisiae sgs1 mgt1 strain, at 50.0 µM, hits give high values
# Method in brief: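 Inhibition of yeast growth, normalised to vehicle-treated controls, is reported for a strain bearing genetic alterations in DNA damage repair.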
# [4] = NCI Yeast Anticancer Drug Screen. Data for the cln2 rad14 strain (AID 165);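 further: 0% = growth equal to vehicle treated cultures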; conditions: S. cerevisiae cln2 rad14 strain, at 50.0 µM, hits give high values
# Method in brief: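 The screen exposed genetically defined yeast (cln2 rad14) to test compounds and scored growth inhibition relative to vehicle-treated controls.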
# [5] = NCI Yeast Anticancer Drug Screen. Data for the bub3 strain (AID 167); conditions: S. cerevisiae bub3 mutant strain, at 50.0 µM, hits give high values
# Method in brief: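 Mutant yeast screening strain plus compound; vehicle-treated cultures serve as the 0% inhibition reference.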
# [6] = NCI Yeast Anticancer Drug Screen. Data for the mlh1 rad18 strain (AID 175); conditions: S. cerevisiae mlh1 rad18 strain growth inhibition; at 50.0 µM; hits give high values
# Method in brief: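 Compound-treated yeast growth, normalised to vehicle controls. Strain bears defined DNA repair mutations.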
Structure (SMILES),growth inhibition [1],growth inhibition [2],growth inhibition [3],growth inhibition [4],growth inhibition [5],growth inhibition [6]
N#CCC(=O)N/N=C(\C(=O)Nc1ccc(Cl)c(Cl)c1)C1CN(c2ccccc2)N=C1N (stereo not given),24.4%,6.9%,-11.8%,-44.4%,0.45%,-8.4%
CN(C)CCCNC(=O)c1cc(NC(=O)c2cc(NC(=O)c3cc(NC(=O)CCCn4ccc(CO)c4CO)cn3C)cn2C)cn1C,6.6%,-8.6%,-5.35%,31.6%,4.8%,8.35%
COc1ccc(N2C(=O)C3c4[nH]c5ccc(F)cc5c4C4CCC(C(C)(C)C)CC4C3C2=O)cc1 (stereo not given),-7.05%,-2.3%,1.55%,7.45%,-3.2%,22.1%
O=C1CN(/C=C(\c2ccccc2)S(=O)Cc2ccccc2)C(=S)N1 (stereo not given),-19.9%,-29.5%,-28.4%,-7.7%,0%,-24.2%
CCCCCCC1(C)OCC(c2ccccc2)O1 (stereo not given),-0.1%,-33.5%,5.95%,-11.7%,2.2%,9.65%
c1ccc(B2OCC(C3OB(c4ccccc4)OC4COB(c5ccccc5)OC43)O2)cc1 (stereo not given),32.5%,-2.45%,-1.2%,-30.9%,-23.2%,23.6%
COc1ccc(/C=C2\CCCC3=C2NC(=S)NC3c2ccc(OC)cc2)cc1 (stereo not given),24.8%,21.4%,-6.35%,5.9%,-1.95%,-37.4%
COc1ccc(CC(C)=C(C#N)C#N)cc1OC,-10.8%,-2.45%,-8.25%,11.8%,-0.05%,-17.3%
N=C1C=Cc2ccccc2/C1=N/N=c1/ccccn1O,72.2% (active),91.6% (active),73.5% (active),51.7%,98.3% (active),78.2% (active)
Cc1cccc(N=N/C(=N\NC(=O)c2cc(Cl)ccc2O)c2ccc(N(CCC#N)CCC#N)cc2C)c1,13.7%,-1%,19.7%,1.8%,13.8%,-79.6%
CCCCCCCC/C=C\CCCCCCCC(=O)OCCN(CCOC(=O)CCCCCCC/C=C/CCCCCCCC)C(=O)COC(=O)CCCCCCC/C=C\CCCCCCCC,-9.3%,-11.8%,-24.4%,-7.6%,-7.35%,10.7%
O=C1c2ccccc2C(=O)N1C1CCCCC1,7.15%,35.9%,22.4%,-4.25%,56.4%,-16.6%
CCCc1cc(C)cc(N=Cc2ccccc2)c1O,96.6% (active),97.6% (active),93.8% (active),97.8% (active),97% (active),97.2% (active)
CCOC(=O)c1ccc(N=Nc2c(N)nc(N)nc2N)cc1,-10.4%,10.3%,-1.7%,-61.4%,-0.15%,-11%
CC(=O)Nc1cc(-c2ccccc2)ccc1O,56.7%,30.1%,56.8%,32.2%,40.2%,57.4%
CCOC(=O)c1ccccc1NC,-8.65%,-7.4%,-12.1%,-4.9%,-23.4%,-26.1%
Cn1ccnc1CCc1c(Cl)cccc1Cl,-19.9%,-21.4%,-47.1%,9.4%,-16.2%,-22.9%
O=C(O)C1CCC(=O)N1Cc1csc(-c2ccccc2)n1 (stereo not given),-23.8%,-19.6%,-1.45%,-19.6%,-7.15%,2.7%
CC(C)(C)OC(=O)C(C1NC(C(=O)O)C(C)(C)S1)N1C(=O)c2ccccc2C1=O (stereo not given),-29.8%,-43%,-53.7%,-42.1%,-56.4%,-17.4%
CN1CCCC(C(=O)O)(c2ccccc2)CC1 (stereo not given),-17.3%,-5.95%,-19.2%,-35.2%,-14.7%,-24.1%

Structure (SMILES),growth inhibition [1],growth inhibition [2],growth inhibition [3],growth inhibition [4],growth inhibition [5],growth inhibition [6]
CN(C)c1ccc(/C=C/C=C/C(=O)c2ccccc2)cc1,-5.35%,16.2%,-0.1%,5.55%,-13.8%,-7.4%
O=C(CCc1ccccc1)n1cccc1CO,-10.1%,-21.1%,-6.85%,17.9%,16.2%,1.35%
O=[N+]([O-])/C=C/c1cn(CCCCCn2cc(/C=C/[N+](=O)[O-])c3ccccc32)c2ccccc12,-5.65%,-8.65%,-2.45%,-7.65%,8.35%,-9.8%
Cc1cc(C)c(S(=O)(=O)c2cccs2)c(C)c1,-7%,-10.2%,-8.25%,-6.45%,5.25%,-2.8%
CC(=O)NNC(=O)NCCCCCCNC(=O)NNC(C)=O,16.1%,20.2%,25.4%,16.2%,17.9%,26.5%
COc1cc(C2C3=C(COC3=O)Oc3cc4c(cc32)OCO4)cc(OC)c1OC (stereo not given),-3.15%,24.1%,-8.35%,14.2%,-12.2%,3.5%
CCN(CC)CCn1c2c3ccccc3ccc2c2oc(=O)c3ccccc3c21,-13.8%,6.6%,-14.1%,19.4%,-7.5%,7.8%
CCN(CC)CC(C)(C)C=O,26.9%,-19.8%,20.8%,4.3%,-7.55%,15.1%
CC(C)SCCO,-2.55%,10.2%,7.6%,-9.65%,-26.6%,-13.4%
CCOC(=O)C/C(C)=C1/N=C(c2ccccc2)OC1=O,28.9%,7.85%,23.2%,14.8%,37%,30.8%
O=C(NC1(C(=O)O)CC1c1ccccc1)c1ccccc1 (stereo not given),-1.2%,21%,0.05%,-10.2%,9.05%,42.8%
SCCNCc1ccco1,-31.4%,-68.5%,-15.9%,20.6%,-32.6%,4.9%
CC1=CCCC(C)(C)C1/C=C\C(C)=N\Nc1ccc([N+](=O)[O-])cc1[N+](=O)[O-] (stereo not given),0.55%,-3.3%,-12.3%,-33.9%,-0.15%,6.3%
Fc1ccc(-c2cc(-c3cccs3)cc(-c3ccccc3)n2)cc1,8.6%,-9.45%,21.2%,8.55%,20.8%,11.1%
CC(=O)NC(C(=O)N1CCCC1C(=O)O)C(C)C (stereo not drawn) (Ac-Val-Pro-OH; configuration not given here),7.9%,-3.15%,-6.65%,1.7%,-19.1%,0.6%
CNC(=O)N(C)C(C)=O,-6.15%,-1.25%,0%,-3.25%,-5.15%,4.9%
Nc1nc(SCc2ccccc2)c2ncn(C3CC(O)C(CO)O3)c2n1 (stereo not given),0.05%,-1.2%,3.1%,-99.5%,-1.45%,-6.15%
O=C1/C(=N\N(C(=O)c2ccccc2)c2ccccc2)c2cccc3cccc1c23,11.8%,49%,20.4%,12.2%,24.9%,35.9%
Cc1nc2sccc2c(=O)n1C,-4.5%,-3.6%,-0.9%,-4.1%,0.2%,-4.35%
CCc1n[nH]c(=O)n1N1C(=O)C2CCCCC2C1=O (stereo not given),16.1%,-20.5%,35.1%,6.5%,3.2%,-25.9%
